Screens as filed in PubChem.
Only some compounds are listed: those with a hit (about 9.3% of all), similar ones and a draw of the others.
HCMV inh: blocks human cytomegalovirus replication | HFF cells, HCMV-luciferase reporter, 72 h; active compounds read low | activity change, negative = inhibition, % at 57.5 µM | 410,000 tested, 4.5% active | AID 1259415; in the data active = activity change below about -60%; inconclusive = no clear call, values can overlap the other calls; inactive = above about -39%
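Inhibition of viral replication was scored as loss of reporter luminescence in HFFs infected with HCMV-luciferase (MOI 1 PFU/cell) for 72 h; compounds tested at 2 doses, normalized to buffer and Salinomycin controls.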
Sm TGR block: inhibitors of Schistosoma mansoni thioredoxin glutathione reductase | purified TGR, DTNB reduction, TNB absorbance 405 nm | Potency, µM (series often up to 114 µM), for the others: top-dose activity change, negative = inhibition, actives largely listed as inhibitors | 360,000 tested, 3% active | AID 485364; note: potency is the fitted concentration of half-maximal effect; nearly all actives have a fitted effect of over 60% in size
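First, TGR (20 nM dispensed) and NADPH were mixed with compound. Second, a 15 min room-temperature incubation followed. Third, further NADPH and then DTNB were added to start the reaction. Finally, TNB absorbance was monitored kinetically.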
HCV inhibitor: inhibitors of hepatitis C virus infection | 340,000 tested, 3.4% active | AID 651820 | Huh7.5.1 HCVcc-Cre infection, luciferase reporter, 44 h | Potency, µM (doses to about 41.8 µM), for the others: at the highest dose activity change, negative = inhibition, usual class: inhibitors; note: potency is the fitted concentration of half-maximal effect
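Antiviral activity was scored by luciferase reporter output from cells infected with HCVcc-Cre (~0.5 moi) in presence of compound, 44 h infection period, cells seeded 1,000/well 4 h prior.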
FMDV antiviral: blocks foot and mouth disease virus | FMDV antiviral cell-based qHTS | Potency, µM (top dose mostly 57.9 µM), for the others: at the highest dose activity change, negative = inhibition, hits mostly inhibitors | 410,000 tested, 1.2% active | AID 1159524; calls by dose curve; tested in HEK293T cells; note: read-out not given here; potency is the fitted concentration of half-maximal effect; nearly all actives have a fitted effect of over 45% in size
VACV Venus inh: inhibitors of vaccinia virus (Venus reporter). Vaccinia virus Venus reporter expression, fluorescence. Potency, µM (doses to about 36.5 µM), without a hit: at the highest dose activity change, negative = inhibition, actives largely listed as inhibitors. 330,000 tested, 0.46% active; calls by dose curve; tested in A549 cells; note: potency is the fitted concentration of half-maximal effect; nearly all actives have a fitted effect of over 30% in size
VACV mCherry inh: vaccinia inhibition (mCherry reporter). Vaccinia virus mCherry reporter infection, fluorescence. Potency, µM (highest dose often 36.5 µM), without a hit: at the top dose activity change, negative = inhibition, usual class: inhibitors. 310,000 tested, 0.63% active. AID 720579; calls by dose curve; tested in A549 cells; note: potency is the fitted concentration of half-maximal effect; nearly all actives have a fitted effect of over 35% in size
An asterisk follows results filed as active; i = inactive; ? = inconclusive; . = not tested or not shown; + = active, no number; ! = not active in a repeat; [ ] = remark or other dose. Unless noted, calls come from the whole dose curve; as a rule, active = well fitted curve in the direction sought with a large enough effect; inconclusive = small, poorly fitted or top-dose-only effect, or another doubt; inactive = no such curve, though single readings can be large; an effect the other way counts as inactive or inconclusive. % is set by controls: 0 for no effect and ±100 for the full control effect.

SMILES	HCMV inh	Sm TGR block	HCV inhibitor	FMDV antiviral	VACV Venus inh	VACV mCherry inh
O=C(NC(=S)Nc1ccc(Cc2ccncc2)cc1)c1ccccc1F	-99.2*	.	-25.5%	-20.3%	-26.7%	-16.9%
Nc1ncnc(NC2CCS(=O)(=O)C2)c1[N+](=O)[O-] (configuration not stated)	-24.0	10.4%	-3.1%	-5.8%	-8.6%	i
COc1ccc2c(c1)oc(=O)c1ccccc12	20.2	-0.8%	?	26.9%	19.8%	28.7%
CCOC(=O)CSc1cc(-c2ccccc2)nc2ncnn12	80.6	?	7.3%	?	6.3%	i
Cc1cc2cc(CNC(=S)NC3CCCCC3)ccc2[nH]1	-63.4*	14.5%	10µM*	11.4%	.	.
O=C(Nc1cccc(Cl)c1)Nc1ccc(Br)cc1F	-69.0*	-8.0%	?	-19.1%	?	?
Cc1ccc(CN(C)C(=O)c2ccccc2NC(=O)c2ccccc2)o1	16.6	39.8µM*	-2.8%	-19.9%	.	.
C[C@@H]1CCC[C@@]2(O[C@@H](CCO)C[C@@H](O)[C@@H]2O)O1	-24.3	.	9.0%	-8.5%	-11.1%	-14.4%
C[C@H](NC(=O)[C@@H]1Cc2ccccc2CN1C(=O)OC(C)(C)C)C(=O)NC1CCCCC1	+	1.9%	-16.0%	8.7%	-3.6%	-15.0%
Cc1ccc(S(=O)(=O)N2CCCCC2)cc1NC(=O)CSCC(=O)O	-19.2	7.5%	6.1%	2.7%	-7.0%	-4.3%
Cc1ccc(-n2c(=O)c3c(c4cc(C)ccc4n3C)n(CC(=O)Nc3ccc(F)cc3)c2=O)cc1	-75.1*	-2.6%	.	-1.4%	-20.0%	-23.6%
CC(C(=O)NCCCc1ccccc1)c1ccc([N+](=O)[O-])cc1 (configuration not stated)	-8.0	1.0%	6.7%	?	-5.5%	-9.7%
CC(C)N(C(=O)[C@H]1CC(CC(=O)NCC23CC4CC(CC(C4)C2)C3)C(=O)N2CCc3c([nH]c4ccccc34)[C@]12C)C(C)C (some centres not stated)	-73.6*	.	3.16µM*	0.0%	?	?
CS(=O)(=O)c1ccc(C(=O)OCc2nnc(-c3ccc(Cl)cc3)o2)cc1[N+](=O)[O-]	.	2.51µM*	?	?	-16.7%	-23.4%
O=C(O)CCc1ccc(-c2cccs2)n1CCC(=O)O	19.8	7.08µM*	17.3%	3.7%	-2.0%	-12.6%
Brc1c(-c2ccccc2)nc2n1Cc1ccccc1-2	-83.9*	-1.7%	?	-12.8%	-11.7%	i
COc1ccccc1Cn1c(=S)[nH]c2ccccc2c1=O	15.5	4.7%	-19.5%	9.6%	-21.1%	-2.1%
O=C(NCc1ccco1)C1Cc2c(-c3ccccc3Oc3ccccc3)ccnc2O1 (configuration not stated)	3.4	.	.	-17.8%	-18.3%	-25.0%
NNC(=O)c1cccc(COc2ccccc2Br)c1	165.4	6.8%	19.9%	-21.2%	-27.9%	-11.6%
O=C(CSc1n[nH]c(=O)n1C1CC1)Nc1ccc(Cl)c(Cl)c1	-8.0	-12.9%	-2.6%	?	-1.1%	-20.5%
COC1CCN(C(=O)CC2C(=O)NCCN2CC2CCCCC2)CC1 (configuration not stated)	?	-27.8%	4.6%	0.1%	2.6%	i
CCNC(=O)C1(C)CCCN(Cc2ccc(-c3ccccn3)cc2)C1 (configuration not stated)	-100.1*	.	.	-15.9%	-10.9%	24.2%
CCCC[C@]12Cc3ccccc3C(O1)c1c(cc(-c3ccccc3)oc1=O)O2	.	3.16µM*	.	.	.	.
COc1cccc2[nH]c3c(N4CCc5ccccc5C4)ncnc3c12	.	-16.8%	11.2µM*	?	-24.7%[7.34 µM]	?
CC(C)=C1SC(N2CCN(c3ccc(Cl)cc3)CC2)=NC1=O	-75.1*	?	5.2%	-14.1%	-15.0%	-23.0%
SMILES	HCMV inh	Sm TGR block	HCV inhibitor	FMDV antiviral	VACV Venus inh	VACV mCherry inh
CCOc1ccc(CCNC(=O)C2CCN(S(=O)(=O)c3ccc(C)cc3)CC2)cc1OCC	-17.9	3.4%	.	-21.3%	-19.7%	-0.3%
Cc1ccc(C(=O)CSc2nnc(-c3ccco3)n2CC2CCCO2)cc1 (configuration not stated)	-7.2	20µM*	14.1%	-2.2%	-3.3%	-16.6%
O=C(O)c1ccc(N/N=C/c2cc(Br)cs2)cc1	-32.7	-2.0%	13.8%	-72.4%	7.9%	3.1%
Cn1c(=O)oc2cc(S(=O)(=O)N3CCCC(C(=O)NC4CCCc5ccccc54)C3)ccc21 (configuration not stated)	-90.4*	-0.1%	-13.5%	-24.6%	?	?
CN(CC(=O)Nc1ccc(F)c(F)c1F)C(=O)C1CCCN1C(=O)c1cccs1 (configuration not stated)	-20.6	.	.	-22.8%	-14.7%	-12.1%
Cn1cccc1-c1nc2ccc(NC(=O)c3ccccc3)cc2[nH]1	-19.5	-24.0%	?	6.1%	-11.0%	i
Cc1cc2cc(CNC(=O)CCC(=O)O)ccc2[nH]1	-2.1	0.0%	1.2%	5.6%	.	.
CCN(c1ccccc1)S(=O)(=O)c1ccc(Cl)c(NC(=O)CNCc2ccccc2OC)c1	20.6	.	11.2µM*	?	-16.1%	i
CC(=O)Nc1ccc(S(=O)(=O)N(C)c2ccc(OCCOc3ccccc3F)cc2)cc1	0.0	.	10µM*	-10.2%	-7.2%	-14.3%
Cc1nc2ccc3nc(NC(=O)c4ccc5c(c4)OCCO5)sc3c2s1	-105.6*	-4.0%	?	18.0%	-3.9%	-4.3%
Cc1csc(SCC(=O)N(C)CC(=O)Nc2ccc(F)cc2)n1	.	-9.8%	.	.	.	.
CC(=O)Nc1ccc(-n2c(C)ccc2C)cc1	-36.1	-30.5%	1.7%	-4.2%	.	.
COc1cccc(NC(=O)CSc2nnc(-c3cccc(OC)c3)o2)c1	103.0	7.7%	.	20.3%	1.7%	-10.6%
Nc1ccc(S(=O)(=O)c2ccc(NC(=O)c3cccnc3)cc2)cc1	-30.5	.	-10.9%	-2.3%	-21.2%	-15.3%
CN(C)c1ccc(C=C2SC(=S)NC2=O)cc1	32.6	.	3.0%	27.4%	96.5%	-9.3%
CCN(CC)c1ccc(/C=N\NC(=O)c2cccc3cc[nH]c23)cc1	-63.3*	-11.8%	?	16.3%	?	-17.0%
COc1ccc(NC(=O)CN2CCN(c3ccccc3F)CC2)c(OC)c1	-8.0	-2.2%	.	6.9%	-5.2%	-1.4%
Cc1ccc(NC(=O)Nc2ccc3c(c2)N(C)C(=O)CS3)cc1C	125.0	0.4%	-21.4%	-8.1%	-11.6%	i
CC(NC(=O)C1CC12CCC2)c1ccccc1 (configuration not stated)	-61.0*	2.1%	5.5%	9.3%	-0.1%	i
O=C(NCC1CCCCC1)C1(CC2CC(c3cccc(Br)c3)=NO2)CCNCC1 (configuration not stated)	-27.4	44.7µM*	?	0.3%	10µM*	11.2µM*
C#CCOCCOCCOCCNc1nc(N2CCN(C(=O)CCCCCCCCCCNC(=O)[C@H](CCCCN)n3cc(CCO)nn3)CC2)nc(N2CCN(C(=O)CCCCCCCCCCNC(=O)[C@H](CCCCN)n3cc(CCO)nn3)CC2)n1	.	35.5µM*	7.9%	-11.4%	?	i
CCC1COC(c2cccn2Cc2ccc(Cl)cc2)=N1 (configuration not stated)	-30.0	7.8%	16.1%	-18.4%	-0.8%	-4.8%
O=C(CCCc1ccccc1)NCc1ccc(F)cc1	-17.3	-7.0%	5.0%	15.0%	-7.5%	i
